# Experimental data reported in the antibiotic and cytotoxicity screens of Wong et al. (2023).
# Among all 39,000 compounds or so, about 3,300 (8.5%) were called active. The sample as a whole holds a higher share of actives than the screen did.
# Tested on: HepG2
# Experiment: cytotoxicity call (relative viability < 0.9)
# Settings: 10 µM
row,Structure (SMILES),cytotoxicity call
1,C[C@@H]1CCCCO[C@H](CN(C)S(=O)(=O)c2cccs2)[C@H](C)CN([C@@H](C)CO)C(=O)c2cc(NS(=O)(=O)c3ccc(Cl)cc3)ccc2O1,active
2,O=C(C1=C[C@@H](c2ccsc2)C[C@@H](OCCCCO)O1)N1CCN(Cc2ccc3c(c2)OCO3)CC1,inactive
3,O=C(NCC(=O)N1CCOCC1)c1ccccc1,inactive
4,C[C@@H]1CCCCO[C@@H](CN(C)Cc2ccc(C(F)(F)F)cc2)[C@@H](C)CN([C@H](C)CO)C(=O)c2cc(NC(=O)Nc3ccc(F)cc3)ccc2O1,inactive
5,C[C@@H]1CN([C@H](C)CO)C(=O)c2cc(NS(=O)(=O)c3cn(C)cn3)ccc2O[C@H]1CN(C)S(=O)(=O)c1cccs1,inactive
6,COc1ccc(cc1)S(=O)(=O)N1C[C@]2(C1)CN([C@@H](CO)c1c2c2ccc(cc2n1C)OC)C(=O)c1cccnc1,inactive
7,C[C@@H]1CN([C@H](C)CO)C(=O)Cc2cc(NC(=O)Nc3ccc4c(c3)OCO4)ccc2O[C@H]1CN(C)Cc1ccc(Oc2ccccc2)cc1,inactive
8,CC(=O)N1CCc2n[nH]c(C(=O)N3CCOCC3)c2C1,inactive
9,C[C@H]1CN([C@@H](C)CO)C(=O)c2cc(NC(=O)CCC(F)(F)F)ccc2O[C@H]1CN(C)C(=O)Nc1ccc(C(F)(F)F)cc1,active
10,C[C@@H]1CN([C@H](C)CO)C(=O)c2cccc(NC(=O)C3CCCCC3)c2O[C@H]1CN(C)C(=O)Nc1cccc2ccccc12,inactive
11,C[C@H]([C@H](C)N1CC(=O)NC(=O)C1)N1CC(=O)NC(=O)C1,inactive
12,CCC1=NCCO1,inactive
13,COc1ccc(S(=O)(=O)N(C)C[C@@H]2OCCCC[C@@H](C)Oc3ccc(NC(=O)Nc4ccc(C(F)(F)F)cc4)cc3C(=O)N([C@H](C)CO)C[C@@H]2C)cc1,inactive
14,C[C@@H]1CN([C@@H](C)CO)C(=O)c2cc(NS(=O)(=O)c3ccccc3)ccc2O[C@@H]1CN(C)Cc1ccc(-c2ccccc2)cc1,active
15,C[C@H](O)C#Cc1ccc2c(c1)O[C@H](CN(C)C)[C@H](C)CN([C@H](C)CO)S2(=O)=O,inactive
16,C[C@H]1CCCCO[C@@H](CN(C)CC2CC2)[C@@H](C)CN([C@@H](C)CO)C(=O)c2cc(NC(=O)Nc3ccc(F)cc3)ccc2O1,inactive
17,COc1ccc(S(=O)(=O)N(C)C[C@H]2Oc3c(NC(=O)C4CC4)cccc3C(=O)N([C@@H](C)CO)C[C@H]2C)cc1,inactive
18,COc1ccc(CN(C)C[C@@H]2OCCCC[C@@H](C)Oc3ccc(NS(=O)(=O)c4ccc(C)cc4)cc3C(=O)N([C@H](C)CO)C[C@@H]2C)cc1,inactive
19,C[C@@H]1CCCCO[C@@H](CN(C)CC2CC2)[C@@H](C)CN([C@H](C)CO)C(=O)c2cc(NC(=O)Nc3ccc4c(c3)OCO4)ccc2O1,inactive
20,COc1cccc(-c2ccc3c(c2)O[C@@H](CN(C)Cc2cncnc2)[C@@H](C)CN([C@@H](C)CO)S3(=O)=O)c1,inactive
21,Cn1c(=O)[nH]c(=O)c2c1ncn2CCNCc1ccco1,inactive
22,Cc1noc(C)c1NC(=O)N(C)C[C@H]1Oc2ccc(NC(=O)c3ccncc3)cc2CC(=O)N([C@H](C)CO)C[C@H]1C,inactive

row,Structure (SMILES),cytotoxicity call
1,O=[N+]([O-])c1ncn(Cc2ccccn2)n1,inactive
2,C[C@H](CO)N1C[C@H](C)[C@H](CN(C)C(=O)CN(C)C)Oc2cc(C#Cc3ccccc3)ccc2S1(=O)=O,inactive
3,CN(C)CC#Cc1ccc([C@H]2[C@@H](CO)N3CCCCN(C(=O)CN(C)C)C[C@H]23)cc1,inactive
4,COc1ncccc1N,inactive
5,C[C@@H]1CCCCO[C@H](CN(C)Cc2ccc(Cl)c(Cl)c2)[C@@H](C)CN([C@H](C)CO)C(=O)c2cc(NS(C)(=O)=O)ccc2O1,inactive
6,C[C@@H]1CCCCO[C@H](CN(C)C(=O)Nc2cccc3ccccc23)[C@@H](C)CN([C@@H](C)CO)C(=O)c2cc(NC(=O)c3ccncc3)ccc2O1,active
7,O=C1OC2(c3ccc(O)cc3Oc3cc(O)ccc32)c2ccccc21,inactive
8,CO[C@H]1C[C@@H]2CC[C@@H](C)[C@@](O)(O2)C(=O)C(=O)N2CCCC[C@H]2C(=O)O[C@H]([C@H](C)C[C@@H]2CC[C@@H](OCCO)[C@H](OC)C2)CC(=O)[C@H](C)/C=C(\C)[C@@H](O)[C@@H](OC)C(=O)[C@H](C)C[C@H](C)/C=C/C=C/C=C/1C,inactive
9,C[C@@H]1CCCCO[C@@H](CN(C)C(=O)Nc2ccc3c(c2)OCO3)[C@@H](C)CN([C@@H](C)CO)C(=O)c2cc(NC(=O)CCC(F)(F)F)ccc2O1,inactive
10,C[C@@H]1CN([C@H](C)CO)C(=O)Cc2cc(NS(=O)(=O)c3cn(C)cn3)ccc2O[C@H]1CN(C)Cc1ccc(C(=O)Nc2ccccc2N)cc1,inactive
11,C=CCOC(=O)[C@@H]1[C@H]2C(=O)O[C@H](c3ccccc3)[C@H](c3ccccc3)N2[C@H](c2ccc(OCCOC(=O)NCCCCCC(=O)NO)cc2)[C@]12C(=O)Nc1ccc(I)cc12,inactive
12,N=C(N)N/N=C1\CCc2c(C(=N)N)cccc21,inactive
13,COc1ccc(S(=O)(=O)N(C)C[C@H]2OCCCC[C@@H](C)Oc3ccc(NC(=O)NC4CCCCC4)cc3C(=O)N([C@@H](C)CO)C[C@@H]2C)cc1,active
14,C[C@H](CO)N1C[C@H](C)[C@@H](CN(C)Cc2ccc(-c3ccccc3)cc2)Oc2ccc(NC(=O)Cc3cn(C)c4ccccc34)cc2CC1=O,inactive
15,COc1ccc(C#Cc2ccc3c(c2)[C@]2(C(=O)N3)[C@H](c3ccc(OCCO)cc3)N3[C@H](c4ccccc4)[C@H](c4ccccc4)OC(=O)[C@H]3[C@@H]2C(=O)NC[C@H](O)c2ccccc2)cc1,inactive
16,COC(=O)C1(C)CCCC2(C)c3ccc(C(C)C)cc3C(=O)CC12 (stereo not given),inactive
17,COCC#Cc1cnc2c(c1)C(=O)N([C@@H](C)CO)C[C@@H](C)[C@H](CN(C)C(=O)Nc1cc(F)ccc1F)O2,inactive
18,COc1ccc(CN(C)C[C@H]2OCCCC[C@@H](C)Oc3ccc(NC(=O)Nc4ccc(OC)cc4)cc3C(=O)N([C@@H](C)CO)C[C@H]2C)cc1,active
19,C[C@H](CO)N1C[C@H](C)[C@@H](CN(C)Cc2ccc(C(F)(F)F)cc2)OCCCC[C@H](C)Oc2ccc(NC(=O)Nc3cccc4ccccc34)cc2C1=O,active
20,C[C@@H]1CCCCO[C@H](CN(C)Cc2ccc(C(F)(F)F)cc2)[C@@H](C)CN([C@H](C)CO)C(=O)c2cc(NC(=O)Cc3ccccc3)ccc2O1,inactive
21,C=CCOC(=O)[C@@H]1[C@H]2C(=O)O[C@H](c3ccccc3)[C@H](c3ccccc3)N2[C@H](c2ccc(OCCOC(=O)[C@@H]3C[C@@H]4C(=O)N[C@@H](CC(C)C)C(=O)N4[C@@H]3c3ccc(O)cc3)cc2)[C@@]12C(=O)Nc1ccc(I)cc12,inactive
22,COCCCNC(=O)C[C@H]1SC(=N)NC1=O,inactive

row,Structure (SMILES),cytotoxicity call
1,CC(C)NC(=O)Nc1ccc2c(c1)C(=O)N([C@H](C)CO)C[C@@H](C)[C@H](CN(C)S(=O)(=O)c1cccs1)O2,inactive
2,COc1ccc(NC(=O)Nc2ccc3c(c2)CC(=O)N([C@H](C)CO)C[C@@H](C)[C@H](CN(C)Cc2ccc(C(F)(F)F)cc2)O3)cc1,inactive
3,COc1ccc(NC(=O)Nc2ccc3c(c2)C(=O)N([C@H](C)CO)C[C@@H](C)[C@H](CN(C)C(=O)Nc2ccc(C(F)(F)F)cc2)OCCCC[C@@H](C)O3)cc1,inactive
4,Cc1noc(C)c1S(=O)(=O)N(C)C[C@H]1Oc2ccc(NS(C)(=O)=O)cc2C(=O)N([C@@H](C)CO)C[C@H]1C,inactive
5,O=C(C=Cc1ccc(O)c(O)c1)C=C(O)C=Cc1ccc(O)c(O)c1,active
6,O[C@H]1[C@H](O)[C@@H](O)[C@H]2O[C@@H]2[C@@H]1O,inactive
7,C[C@H]1CN([C@@H](C)CO)S(=O)(=O)c2ccc(C#Cc3cccnc3)cc2O[C@@H]1CN(C)C(=O)Nc1ccc2c(c1)OCO2,inactive
8,C[C@@H]1CN([C@H](C)CO)C(=O)Cc2cc(NC(=O)Nc3cccc4ccccc34)ccc2O[C@H]1CN(C)CC1CCCCC1,inactive
9,O=C1NC(=O)[C@H]2[C@@H]1[C@H](c1ccccc1)N1[C@@H]3C(=O)NC(=O)[C@@H]3[C@H](c3ccccc3)N21,inactive
10,C[C@@H]1CN([C@H](C)CO)C(=O)c2cc(NS(=O)(=O)c3cn(C)cn3)ccc2O[C@H]1CN(C)Cc1ccncc1,inactive
11,COc1ccc(NC(=O)Nc2ccc3c(c2)C(=O)N([C@H](C)CO)C[C@H](C)[C@H](CN(C)Cc2ccc(C(F)(F)F)cc2)O3)cc1,inactive
12,CC(=O)O[C@H]1CC[C@]2(C)[C@H]3CC[C@]4(C)C(=CC(=O)O[C@H]4c4ccoc4)[C@]3(C)[C@H](OC(C)=O)C[C@H]2C1(C)C,inactive
13,C[C@H]1CN([C@@H](C)CO)C(=O)c2cc(C#Cc3ccccc3F)cnc2O[C@@H]1CN(C)S(=O)(=O)c1ccccc1F,inactive
14,COc1ccc(S(=O)(=O)N(C)C[C@@H]2OCCCC[C@H](C)Oc3ccc(NC(=O)NC4CCCCC4)cc3C(=O)N([C@@H](C)CO)C[C@@H]2C)cc1,inactive
15,CC(=O)OC1CCC2(C)C(CCC3C2CCC2(C)C3CC3OC4(CCC(C)CO4)C(C)C32)C1 (stereo not given),inactive
16,C[C@@H]1CN([C@H](C)CO)C(=O)c2cc(NC(=O)Nc3cccc4ccccc34)ccc2O[C@H]1CN(C)C(=O)Nc1cccc2ccccc12,inactive
17,C[C@@H]1CCCCO[C@@H](CN(C)C(=O)Nc2ccc(F)cc2)[C@H](C)CN([C@H](C)CO)C(=O)c2cc(NS(=O)(=O)c3ccc(Cl)cc3)ccc2O1,active
18,CN[C@@H]1[C@@H](O)[C@@H](O[C@@H]2[C@@H](O)[C@H](O[C@H]3O[C@H]([C@@H](C)NC)CC[C@H]3N)[C@@H](N)C[C@H]2N)OC[C@]1(C)O,inactive
19,COc1ccc(S(=O)(=O)Nc2ccc3c(c2)CC(=O)N([C@H](C)CO)C[C@@H](C)[C@@H](CN(C)Cc2ccc(-c4ccccc4)cc2)O3)cc1,active
20,C[C@H](CO)N1C[C@H](C)[C@@H](CN(C)S(=O)(=O)c2cn(C)cn2)Oc2ccc(NS(=O)(=O)c3ccc(F)cc3)cc2C1=O,inactive
21,COc1ccc(-c2coc3c(OC)c(OC)cc(O)c3c2=O)cc1,inactive
